# High-throughput results (PubChem)
# Shown are actives, neighbours in structure and some others; about 12% of the full set was active somewhere.
# HP1b binding inh = HP1-beta chromodomain-methylated histone interaction inhibition; P83916; AlphaScreen HP1-beta / biotin-H3K9me3 peptide binding; Potency, µM (top dose mostly 114 µM), inactives show at the top dose activity change, negative = inhibition, most hits filed as inhibitors; actives 0.56% (n = 390,000); AID 540317; further: nearly all actives have a fitted effect of over 70% in size
#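 Compound inhibition of the preformed complex between 50 nM HP1-beta and 50 nM biotinylated H3K9me3 peptide was read by AlphaScreen. Buffer was PBS pH 7.4 with 0.01% Tween-20. Incubations ran 30 min at room temperature, with 10 ug/mL donor/acceptor beads.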
# JMJD2A Tudor = JMJD2A Tudor domain (human) inhibition; AlphaScreen JMJD2A-Tudor / H3K4me3 peptide binding; Potency, µM (highest dose often 114 µM), for the others: at the top dose activity change, negative = inhibition, actives largely listed as inhibitors; actives 4.4% (n = 390,000); further: on the % scale 0 is the no-effect control and ±100 the full control effect; nearly all actives have a fitted effect of over 50% in size
# Target sequence (O75164 whole entry, looked up, the tested form may be a part): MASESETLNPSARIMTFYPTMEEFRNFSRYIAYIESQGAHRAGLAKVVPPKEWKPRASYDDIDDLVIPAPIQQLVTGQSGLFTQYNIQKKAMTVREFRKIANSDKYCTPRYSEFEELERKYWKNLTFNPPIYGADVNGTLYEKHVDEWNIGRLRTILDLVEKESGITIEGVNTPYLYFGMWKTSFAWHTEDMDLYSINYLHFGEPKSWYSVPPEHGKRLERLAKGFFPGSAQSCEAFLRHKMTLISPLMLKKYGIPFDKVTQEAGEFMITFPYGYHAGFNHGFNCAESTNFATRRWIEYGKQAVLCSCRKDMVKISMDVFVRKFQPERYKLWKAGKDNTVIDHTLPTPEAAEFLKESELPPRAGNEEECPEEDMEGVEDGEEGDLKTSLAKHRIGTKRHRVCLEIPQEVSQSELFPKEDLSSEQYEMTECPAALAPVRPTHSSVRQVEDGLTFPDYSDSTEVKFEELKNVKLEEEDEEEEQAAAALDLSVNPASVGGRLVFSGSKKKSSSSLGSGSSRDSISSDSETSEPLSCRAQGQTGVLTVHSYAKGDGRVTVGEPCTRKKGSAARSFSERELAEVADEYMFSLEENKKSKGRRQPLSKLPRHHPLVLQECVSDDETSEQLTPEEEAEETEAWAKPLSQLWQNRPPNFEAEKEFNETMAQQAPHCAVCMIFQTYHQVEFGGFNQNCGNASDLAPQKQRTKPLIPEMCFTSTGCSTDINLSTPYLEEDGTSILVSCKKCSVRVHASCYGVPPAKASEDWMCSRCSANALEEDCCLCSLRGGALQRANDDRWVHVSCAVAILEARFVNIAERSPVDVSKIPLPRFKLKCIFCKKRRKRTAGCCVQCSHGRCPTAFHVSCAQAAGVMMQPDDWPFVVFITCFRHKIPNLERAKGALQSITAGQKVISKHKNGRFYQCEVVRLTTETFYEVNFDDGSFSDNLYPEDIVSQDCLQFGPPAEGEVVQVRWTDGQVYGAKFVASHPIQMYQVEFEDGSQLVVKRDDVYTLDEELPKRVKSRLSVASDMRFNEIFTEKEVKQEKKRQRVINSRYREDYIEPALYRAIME
# L3MBTL1 block = L3MBTL1 (human) inhibition | Potency, µM (highest dose often 57.1 µM), for inactives: at the top dose activity, negative = inhibition, actives largely listed as inhibitors | AlphaScreen L3MBTL1–H3K9me1 peptide binding | AID 485360 | Q9Y468 | actives 0.66% (n = 230,000); further: on the % scale 0 is the no-effect control and ±100 the full control effect; nearly all actives have a fitted effect of over 60% in size
#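 Displacement of a biotinylated histone H3(1-15) peptide monomethylated at Lys9 (75 nM) from L3MBTL1 (50 nM) was measured by AlphaScreen after a 30 min room-temperature compound incubation; cefsulodin titration served as intraplate control.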
# BAZ2B inh = inhibitors of human BAZ2B bromodomain; Q9UIF8; AlphaScreen BAZ2B-H3K14Ac peptide displacement; Potency, µM (highest dose often 114 µM), for the others: top-dose activity change, negative = inhibition, usual class: inhibitors; actives 4.4% (n = 360,000); further: on the % scale 0 is the no-effect control and ±100 the full control effect; nearly all actives have a fitted effect of over 60% in size
#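 BAZ2B (50 nM) with biotin-H3(5-23)K14Ac peptide (50 nM) in PBS pH 7.4, 0.01% Tween-20, preformed 30 min, then compound 30 min at room temperature; top concentration 110uM. AlphaScreen streptavidin donor/nickel chelate acceptor beads (10 ug/mL final), 20 min dark, signal read.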
# G9a block = inhibitors of human histone lysine methyltransferase G9a; actives 8.8% (n = 350,000); Potency, µM (highest dose often 102 µM), without a hit: at the top dose activity, negative = inhibition, actives largely listed as inhibitors; AID 504332; G9a H3K9 monomethylation, AlphaScreen, 2 h; further: on the % scale 0 is the no-effect control and ±100 the full control effect; nearly all actives have a fitted effect of over 75% in size
#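 Compounds were preincubated with 20 nM G9a for 15 min, after which biotinylated H3K9 peptide (500 nM) and SAM (20 uM) started a 2 h room-temperature reaction. Monomethylated product was quantified by antibody-based AlphaScreen chemiluminescence.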
# Sfp PPTase inh = Sfp phosphopantetheinyl transferase inhibition. Q9F4F7. Potency, µM, inactives show largest response in the series, negative = inhibition, most hits filed as inhibitors. Biochemical Sfp PPTase activity, qHTS. actives 3.5% (n = 310,000). AID 1490;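 further: the enzyme is Sfp with the accession as filed and its product quenches rhodamine fluorescence; 0% = enzyme reaction without inhibitor and -100% = no enzyme wells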
#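 Fluorescence-quenching assay with 15 nM Sfp, 5 uM rhodamine-CoA and 12.5 uM BHQ-2-labelled ybbR peptide in pH 7.6 Hepes/MgCl2 buffer. Enzyme was pre-incubated with compound for 15 min at room temperature. Rate was taken from the 30-min fluorescence change (525/598 nm).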
# The depositor's hits bear a star; ? = inconclusive; nt = not tested or not shown; [ ] = remark or other dose. The call rests on the fitted dose curve; in most records, active means well fitted curve in the direction sought with a large enough effect; inconclusive means small, poorly fitted or top-dose-only effect, or another doubt; inactive means no such curve, though single readings can be large; an effect the other way counts as inactive or inconclusive. Potency means the concentration at half of the fitted maximal effect.
SMILES,HP1b binding inh,JMJD2A Tudor,L3MBTL1 block,BAZ2B inh,G9a block,Sfp PPTase inh
Cc1cc(OCc2nc3ccccc3s2)ccc1N,?,?,?,39.8µM*,10µM*,20µM*
O=C(N/N=C/c1ccc(O)c(O)c1)c1cccc(S(=O)(=O)N2CCCC2)c1,-23.4%,7.94µM*,-1.4%,-37.8%,39.8µM*,nt
CCOc1ccc(OCCCCn2ccnc2)cc1,?,20µM*,-9.4%,50.1µM*,?,-22.8%
O=C(CN1C(=O)/C(=C/c2ccc(Cl)cc2)SC1=S)NC1C=CS(=O)(=O)C1 (stereo unspecified),24.3%,17.5%,nt,-19.7%,61.5%[59 µM],39.8µM*
COC(=O)Nc1nc2ccc(-c3n[nH]c(=O)c4ccccc34)cc2[nH]1,10.9%,?,-0.1%,?,50.1µM*,?
CC1(c2ccccc2)NC(=O)N(CC(=O)Nc2nnc(C3CC3)s2)C1=O (stereo unspecified),48.5%,-0.7%,nt,3.1%,19.1%,1.8%
NC(=S)N/N=C/c1coc2ccc(O)cc2c1=O,38.8%,-19.4%,-10.2%,-22.6%,?,1.58µM*
CCNC(=O)CC1S/C(=N/N=C(\C)c2ccccc2)NC1=O (stereo unspecified),20.0%,?,6.5%,-24.5%,47.4%,6.7%
COc1cccc(C2c3c(ncn(-c4cccc(C#N)c4)c3=N)Oc3ccc4ccccc4c32)c1 (stereo unspecified),nt,79.4µM*,nt,nt,nt,nt
O=C(Nc1nccs1)c1ccc(-c2cccc([N+](=O)[O-])c2)o1,?,56.2µM*,nt,-29.0%,-4.7%[59 µM],-14.2%
Cc1ccc(-c2noc(C3CCCN(C(=O)c4ccccc4Br)C3)n2)o1 (stereo unspecified),19.8%,-13.7%,nt,-18.2%,25.1µM*,-19.8%
Cc1c(C)n(Cc2ccccc2)c2ccc(C(=O)NCCc3ccccc3Cl)cc12,19.4%,?,nt,-15.1%,-24.5%[59 µM],nt
COC(=O)c1cccc(NC(=O)CSc2nc(=O)cc(N)n2-c2ccccc2)c1,-11.3%,-22.3%,nt,56.2µM*,?,10.9%
O=C(COC(=O)CCc1nc2ccccc2s1)Nc1cccc(S(=O)(=O)N2CCOCC2)c1,16.2%,-3.2%,nt,9.1%,?,-7.2%
COc1ccc(NC(=O)CN(C)C(=O)Cc2ccc3c(c2)OCCO3)cc1,22.5%,-10.8%,1.2%,13.2%,5.1%,nt
Cc1ccc(CNC(=O)C(CC(C)C)OC(=O)c2ccco2)cc1 (stereo unspecified),-2.4%,8.4%,nt,-11.8%,23.0%,1.9%
O=c1c(N2CCOCC2)coc2ccccc12,90.5%,-9.7%,-1.3%,-11.9%,3.55µM*,-3.4%
CCCN(CCC)CCNc1c(N2CCN(C(=O)OCC)CC2)c(=O)c1=O,21.7%,0.0%,nt,8.3%,79.4µM*,3.3%
COCCn1c(-c2ccc(-c3ccccc3Cl)o2)nc2c1c(=O)[nH]c(=O)n2CC(C)C,11.3%,-28.0%,5.7%,0.6%,22.4µM*,17.8µM*
Cc1cc(=O)[nH]c2ccccc12,59.6%,-7.5%,6.0%,-4.1%,-11.7%[59 µM],12.5%
Cc1ccc(/C=C/S(=O)(=O)NCC(=O)OCC(=O)Nc2ccc(C(=O)N(C)C)cc2)cc1,29.6%,-3.7%,2.5%,12.8%,18.9%[12.7 µM],nt
CCCCn1cc(S(=O)(=O)c2cccc(C)c2)c(=O)c2cc(F)c(N3CCOCC3)cc21,37.5%,-0.3%,nt,-1.9%,7.0%[59 µM],nt
CN1CCN(C(=S)c2cn(CCOc3ccccc3F)c3ccccc23)CC1,?,50.1µM*,-6.6%,?,35.5µM*,14.0%
O=c1[nH]ncc(N/N=C\c2ccc(O)cc2O)c1Cl,32.5%,-6.2%,-1.8%,-18.2%,0.2%,-11.0%
Cc1ccccc1NC(=O)CSc1ccc(-c2ccco2)nn1,11.2%,-26.4%,-7.8%,-33.7%,-19.1%[59 µM],22.4µM*
SMILES,HP1b binding inh,JMJD2A Tudor,L3MBTL1 block,BAZ2B inh,G9a block,Sfp PPTase inh
Cc1ccc(-n2nc(C(=O)Nc3ccc(Cl)cn3)c3c4ccccc4n(C)c3c2=O)cc1,-1.2%,-24.3%,nt,nt,4.8%[59 µM],nt
CC1=C(C(=O)OCc2ccccc2)C(c2ccccc2-c2ccccc2)NC(=O)N1CCCCCC(=O)O (stereo unspecified),4.5%,?,-7.4%,50.1µM*,50.1µM*,-1.0%
O=C(COC(=O)CCc1nc2ccccc2s1)Nc1ccc(S(=O)(=O)N2CCOCC2)cc1,17.1%,-16.1%,-3.7%,-2.8%,56.2µM*,9.4%
Cc1ccccc1N1CC(C(=O)Nc2nnc(SCc3ccccn3)s2)CC1=O (stereo unspecified),39.7%,-13.1%,nt,-10.9%,?,5.4%
CC(=O)Nc1ccc(S(=O)(=O)N(CCCN2CCOCC2)Cc2cccs2)cc1,-7.9%,44.7µM*,nt,79.4µM*,39.8µM*,-27.2%
Cc1c(C(=O)O/N=C(\N)c2ccccn2)cccc1[N+](=O)[O-],0.7%,11.2µM*,5.1%,-27.5%,31.6µM*,6.5%
CCCSc1nc2sc3c(c2c(=O)n1Cc1ccccc1)CC(C)(CC)OC3 (stereo unspecified),11.3%,6.2%,nt,6.7%,-21.2%[59 µM],nt
COc1ccc(CC(=O)Nc2nc(C)cs2)cc1S(=O)(=O)N1CCOCC1,58.0%,-15.0%,2.3%,3.4%,-7.5%[2.33 µM],nt
CC(C)c1ccc(NC2CCCN(C(=O)c3cccs3)C2)cc1 (stereo unspecified),-9.0%,-32.2%,nt,?,50.1µM*,-4.3%
Cc1ccccc1NC(=O)CN(C)S(=O)(=O)c1cccc2nsnc12,-8.3%,-11.5%,nt,6.4%,7.7%[59 µM],nt
C/C(=N\NC(N)=S)c1ccc(-n2ccnc2)cc1,18.1%,-19.1%,nt,-20.0%,?,79.4µM*
Cc1ccc(N2C(=O)CCC(C(=O)O)C2c2cccs2)cc1 (stereo unspecified),11.6%,-3.1%,nt,-20.5%,-26.5%,14.5%
Cc1ccc2nc(/C(C#N)=C\c3ccc(N4CCCCC4)c([N+](=O)[O-])c3)[nH]c2c1,?,5.62µM*,nt,44.7µM*,14.1µM*,-8.1%
N/C(=N\OC(=O)c1cc(Br)ccc1Cl)c1ccccn1,51.2%,12.7%,14.2%,2.5%,56.2µM*,-5.2%
COc1ccc(Cl)cc1NC(=O)CSc1nccn1-c1ccc(Cl)cc1,-8.3%[57 µM],-15.8%,nt,-23.6%,-32.3%[59 µM],nt
N[C@@H](Cc1ccc(O)c(I)c1)C(=O)O,nt,nt,2.4%,6.1%,6.6%,-6.4%
O=C(c1ccccc1)c1ccc2nc(N3CCN(c4ccc(F)cc4)CC3)c3nncn3c2c1,20.9%,-16.8%,nt,-8.0%,-8.2%[59 µM],nt
Cc1cccc(C(=O)NNC(=O)c2ccccc2[N+](=O)[O-])c1,15.7%,-5.5%,-6.1%,6.2%,0.2%,0.3%
